Each structure is given as a SMILES string. Activity calls are given as the source filed them.

The subject of experiment [1] is Plasmodium falciparum Sir2 (PF13_0152, Sir2A). The experiment in a line: Plasmodium falciparum Sir2A binding compounds – biochemical, small-molecule microarray, 635 nm fluorescence, primary screen (AID 1098).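 Also: score merges spot fluorescence intensity with its signal-to-noise ratio.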 The following applies: fluorescence 635 nm, higher = more signal.
The nature of experiment [2]: probe aDKK1 binding to arrayed compounds – biochemical, biotinylated probe, 635/667 nm fluorescence, primary screen (AID 1099).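 Also: score merges 667nm spot fluorescence with signal to noise across triplicate slides.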 Conditions: small-molecule microarray, higher = more signal.
A short description of experiment [3]: probe aCHRDL2 binding to arrayed compounds – biochemical, biotinylated probe, 635/667 nm fluorescence, primary screen (AID 1100). The following applies: small-molecule microarray, higher = more signal.
The nature of experiment [4]: change in splice reporter luminescence, either direction, cell-based, HEK293, spliceosome inhibition project, primary screen (AID 1101).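 Also: HEK293 cells carrying a splicing-competent luciferase reporter gene; test concentration not given here.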 The following applies: HEK293 splicing luciferase reporter, 24 h, higher = more signal, called active from +8 up or from −8 down. (In general: A reporter such as luciferase makes a cellular process visible.)
Experiment [5] has as its target Fibroblast growth factor 10 (Homo sapiens) (UniProt O15520). The experiment can be described thus: compounds binding fibroblast growth factor 10 – biochemical, small-molecule microarray, 635 nm fluorescence, primary screen (AID 1102). Conditions: FGF10 binding, fluorescence 635 nm, higher = more signal.
The subject of experiment [6] is glycogen synthase kinase-3 (GSK3A per assay name; protocol says GSK3B). The experiment in a line: compounds binding glycogen synthase kinase-3 – biochemical, small-molecule microarray, 635 nm fluorescence, GSK3A, primary screen (AID 1103). Also: the record names both GSK3A and GSK3B. The following applies: fluorescence 635 nm, higher = more signal.
Experiment [7] has as its target Epidermal growth factor receptor (Homo sapiens) (UniProt P00533). The experiment can be described thus: compounds binding epidermal growth factor receptor – biochemical, small-molecule microarray, 635 nm fluorescence, primary screen (AID 1104).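 Also: score merges 667 nm emission intensity with spot signal to noise over triplicate slides.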 Conditions: EGFR binding, higher = more signal.
For experiment [8], the target named is Follistatin-related protein 3 (Homo sapiens) (UniProt O95633). The experiment in a line: compounds binding follistatin-related protein 3 – biochemical, small-molecule microarray, 635 nm fluorescence, primary screen (AID 1105).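 Also: score merges emission near 667 nm and signal to noise per printed spot across three slides.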 The following applies: FSTL3 binding, higher = more signal.
Experiment [9] has as its target Dickkopf-related protein 1 (Homo sapiens) (UniProt O94907). The experiment in a line: small molecules binding DKK1 protein – biochemical, small-molecule microarray, 635 nm fluorescence scan, primary screen (AID 1106).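 Also: score merges emission near 667 nm with signal to noise over three replicate slides.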 The following applies: higher = more signal.
The test system of experiment [10] is Inhibin beta A chain (activin A). The experiment in a line: small molecules binding activin A – biochemical, small-molecule microarray, 635 nm fluorescence scan, primary screen (AID 1107).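 Also: mouse activin A protein probed at 4.33 µg/mL on printed slides; score merges bound-protein fluorescence near 667 nm with spot signal-to-noise.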 The following applies: INHBA, higher = more signal.
For experiment [11], the system named is Human papillomavirus type 1a protein E7 (residues 44-93). The experiment in a line: small molecules binding HPV E7 44-93 – biochemical, small-molecule microarray, residues 44-93, 635 nm fluorescence, primary screen (AID 1108).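 Also: E7 fragment applied at 1 µg/mL in TBST for 1 h at 4 C; score combines spot fluorescence with its signal to noise ratio.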 Conditions: fluorescence 635 nm, higher = more signal.
Experiment [12] is described as follows: hepatitis C replication reporter changes, two-sided – Huh7 cells, luciferase reporter, HCV replication inhibitor project, primary screen (AID 1109).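 Also: huh7 hepatoma cells harbouring a luciferase neomycin HCV replicon reporter; luciferase luminescence as measure of HCV replicon replication; test concentration not given here.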 The following applies: Huh7 HCV replicon luciferase reporter, 48 h; higher = more signal.
Experiment [13] deals with Left-right determination factor 2 (Homo sapiens) (UniProt O00292). The experiment in a line: small molecules binding LEFTY2 protein – biochemical, small-molecule microarray, 635 nm fluorescence scan, primary screen (AID 1110). Conditions: higher = more signal.
The target in experiment [14] is Calmodulin-1 (Homo sapiens) (UniProt P0DP23). The experiment in a line: small molecules binding calmodulin-1 with EGTA – biochemical, small-molecule microarray, Cy5-labelled CALM1, profiling panel (AID 1111).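 Also: labelled calmodulin applied in Tris saline Tween buffer holding calcium plus EGTA and DTT.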 Conditions: Cy5-CALM1 binding fluorescence, higher = more signal.
The target is the same in experiment [15]. The experiment in a line: small molecules binding Ca-loaded calmodulin-1 – biochemical, small-molecule microarray, Cy5-labelled CALM1, plus calcium, artefact control for SMM control-protein annotation, profiling panel (AID 1112).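 Also: score merges spot fluorescence with signal to noise from triplicate slides.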 Conditions: Cy5-CALM1 binding fluorescence, higher = more signal.
Experiment [16] is described as follows: probe aWnt5a binding to arrayed compounds – biochemical, biotinylated probe, 635/667 nm fluorescence, primary screen (AID 1113).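 Also: score merges 667 nm fluorescence intensity with signal-to-noise per printed feature.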 Conditions: small-molecule microarray, higher = more signal.
Experiment [17] is described as follows: probe aShh binding to arrayed compounds – biochemical, biotinylated probe, 635/667 nm fluorescence, primary screen (AID 1114).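 Also: probe is biotin-labelled aShh protein from a stem cell growth factor screen; measures binding of labelled protein to compounds printed on the slide; score merges feature fluorescence at 667 nm with signal-to-noise.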 The following applies: small-molecule microarray, higher = more signal.
Experiment [18] in a line: probe aNog binding to arrayed compounds – biochemical, biotinylated probe, 635/667 nm fluorescence, primary screen (AID 1115).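 Also: probe is biotinylated aNog protein used at 0.15 µg/mL for 1 h at 4 C; z-score combines 667 nm fluorescence of each spot with its signal to noise.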 Conditions: small-molecule microarray, higher = more signal.
Experiment [19] has as its target Torsin-1A-interacting protein 1 (Homo sapiens) (UniProt Q5JTV8). The experiment can be described thus: compound microarray binding of lysate hLAP1 – cell lysate, small-molecule microarray, COS7 lysate, 635/667 nm fluorescence, primary screen (AID 1116). The following applies: 635 nm fluorescence, higher = more signal.
Experiment [20] addresses Alpha-bungarotoxin (Bungarus multicinctus) (UniProt P60615). The experiment can be described thus: compounds binding labelled alpha-BTX control protein – biochemical, small-molecule microarray, Alexa647 label, 635/667 nm fluorescence, artefact control for SMM control protein annotation, profiling panel (AID 1117). The following applies: alpha-BTX-A647 binding fluorescence, higher = more signal.

Fibroblast growth factor 10 (Homo sapiens), sequence (O15520 whole entry, looked up): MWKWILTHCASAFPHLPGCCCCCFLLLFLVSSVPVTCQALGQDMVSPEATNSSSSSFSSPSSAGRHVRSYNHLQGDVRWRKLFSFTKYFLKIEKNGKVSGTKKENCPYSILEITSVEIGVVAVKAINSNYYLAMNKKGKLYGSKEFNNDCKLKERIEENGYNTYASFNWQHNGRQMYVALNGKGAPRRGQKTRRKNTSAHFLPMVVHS
Follistatin-related protein 3 (Homo sapiens), sequence (O95633 whole entry, looked up): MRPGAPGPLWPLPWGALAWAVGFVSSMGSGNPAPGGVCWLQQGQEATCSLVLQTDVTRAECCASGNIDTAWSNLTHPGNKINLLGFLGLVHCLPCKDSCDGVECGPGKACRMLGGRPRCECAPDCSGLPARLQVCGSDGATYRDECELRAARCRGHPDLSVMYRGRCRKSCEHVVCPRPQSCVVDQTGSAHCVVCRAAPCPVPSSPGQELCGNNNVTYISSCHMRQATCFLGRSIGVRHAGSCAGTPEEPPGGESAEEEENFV
Torsin-1A-interacting protein 1 (Homo sapiens), sequence (Q5JTV8 whole entry, looked up): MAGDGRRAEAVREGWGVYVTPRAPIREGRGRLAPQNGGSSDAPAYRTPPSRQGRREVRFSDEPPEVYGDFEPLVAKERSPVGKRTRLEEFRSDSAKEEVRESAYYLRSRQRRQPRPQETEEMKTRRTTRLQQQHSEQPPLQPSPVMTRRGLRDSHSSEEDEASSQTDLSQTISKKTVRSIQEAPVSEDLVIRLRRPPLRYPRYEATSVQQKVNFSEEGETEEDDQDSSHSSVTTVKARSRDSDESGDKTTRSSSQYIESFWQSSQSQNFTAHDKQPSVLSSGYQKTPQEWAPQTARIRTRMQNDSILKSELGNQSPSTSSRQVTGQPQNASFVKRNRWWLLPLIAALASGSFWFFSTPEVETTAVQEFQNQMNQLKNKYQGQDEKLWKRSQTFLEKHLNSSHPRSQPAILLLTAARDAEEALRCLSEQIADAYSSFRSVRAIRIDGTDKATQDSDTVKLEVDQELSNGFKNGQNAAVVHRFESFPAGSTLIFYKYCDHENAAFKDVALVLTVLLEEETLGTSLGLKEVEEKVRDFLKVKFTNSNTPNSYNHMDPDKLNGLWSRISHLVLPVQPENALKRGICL
Left-right determination factor 2 (Homo sapiens), sequence (O00292 whole entry, looked up): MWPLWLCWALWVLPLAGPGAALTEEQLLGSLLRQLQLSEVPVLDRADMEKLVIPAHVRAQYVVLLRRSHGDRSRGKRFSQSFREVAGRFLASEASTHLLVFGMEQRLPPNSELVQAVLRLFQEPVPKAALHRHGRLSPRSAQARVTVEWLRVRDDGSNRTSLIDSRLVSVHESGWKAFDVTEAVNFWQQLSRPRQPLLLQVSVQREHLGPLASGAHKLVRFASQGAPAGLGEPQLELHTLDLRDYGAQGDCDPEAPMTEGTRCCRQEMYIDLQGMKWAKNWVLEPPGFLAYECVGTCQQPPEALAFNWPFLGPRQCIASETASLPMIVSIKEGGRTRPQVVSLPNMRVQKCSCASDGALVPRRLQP
Alpha-bungarotoxin (Bungarus multicinctus), sequence (P60615 whole entry, looked up): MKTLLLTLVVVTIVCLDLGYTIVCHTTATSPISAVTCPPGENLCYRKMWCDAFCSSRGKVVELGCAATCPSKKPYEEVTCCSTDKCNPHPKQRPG
Epidermal growth factor receptor (Homo sapiens), sequence (P00533 whole entry, looked up): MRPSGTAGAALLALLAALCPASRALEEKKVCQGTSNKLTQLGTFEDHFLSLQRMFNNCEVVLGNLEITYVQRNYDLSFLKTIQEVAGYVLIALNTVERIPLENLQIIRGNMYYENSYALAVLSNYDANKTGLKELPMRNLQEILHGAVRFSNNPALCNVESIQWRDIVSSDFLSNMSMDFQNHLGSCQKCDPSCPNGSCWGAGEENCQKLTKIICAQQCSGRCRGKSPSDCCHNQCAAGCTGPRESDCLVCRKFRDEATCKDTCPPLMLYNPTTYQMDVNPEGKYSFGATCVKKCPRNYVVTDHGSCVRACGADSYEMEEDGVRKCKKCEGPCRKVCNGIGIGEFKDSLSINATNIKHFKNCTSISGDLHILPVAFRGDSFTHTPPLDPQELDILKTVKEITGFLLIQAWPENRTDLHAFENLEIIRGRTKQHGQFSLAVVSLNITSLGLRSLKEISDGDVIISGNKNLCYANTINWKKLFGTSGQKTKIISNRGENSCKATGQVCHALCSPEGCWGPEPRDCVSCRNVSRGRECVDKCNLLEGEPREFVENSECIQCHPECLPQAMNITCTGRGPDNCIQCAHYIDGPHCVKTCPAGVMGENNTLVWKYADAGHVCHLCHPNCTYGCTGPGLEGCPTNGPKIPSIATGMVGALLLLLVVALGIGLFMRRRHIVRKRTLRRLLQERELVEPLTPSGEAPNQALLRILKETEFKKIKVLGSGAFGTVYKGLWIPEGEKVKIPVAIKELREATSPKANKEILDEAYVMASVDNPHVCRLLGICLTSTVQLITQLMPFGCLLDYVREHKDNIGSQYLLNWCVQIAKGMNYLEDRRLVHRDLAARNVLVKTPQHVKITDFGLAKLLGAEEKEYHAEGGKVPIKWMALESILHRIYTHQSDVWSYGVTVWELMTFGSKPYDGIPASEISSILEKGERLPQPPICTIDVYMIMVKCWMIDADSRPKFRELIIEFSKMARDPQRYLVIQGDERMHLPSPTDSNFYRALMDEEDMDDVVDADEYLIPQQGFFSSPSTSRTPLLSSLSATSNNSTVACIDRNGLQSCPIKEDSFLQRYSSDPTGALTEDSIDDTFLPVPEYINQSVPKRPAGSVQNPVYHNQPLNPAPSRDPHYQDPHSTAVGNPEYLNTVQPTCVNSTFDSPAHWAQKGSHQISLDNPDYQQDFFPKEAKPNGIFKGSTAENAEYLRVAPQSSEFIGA
Dickkopf-related protein 1 (Homo sapiens), sequence (O94907 whole entry, looked up): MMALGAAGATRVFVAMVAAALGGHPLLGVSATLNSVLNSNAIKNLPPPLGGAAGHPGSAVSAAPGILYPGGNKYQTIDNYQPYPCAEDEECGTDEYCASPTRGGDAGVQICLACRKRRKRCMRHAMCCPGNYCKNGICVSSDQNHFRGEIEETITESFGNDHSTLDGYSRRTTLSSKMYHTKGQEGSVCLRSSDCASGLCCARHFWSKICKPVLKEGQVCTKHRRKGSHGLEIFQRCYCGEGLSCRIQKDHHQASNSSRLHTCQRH

As for `CC(C)(C)OC(=O)CC[C@]1(C(=O)NCc2ccccc2)N=C(c2ccc(OCCCO)cc2)O[C@H]1c1ccccc1`, the composite z-score in experiment [1] is 1.73; in [2], -0.0749; in experiment [3], 0.574; in experiment [5] it was 0.686; in [6], 1.24; in [7] it was 0.0167. Also, the composite z-score in [8] was -0.136; in experiment [9], -0.402; in experiment [10], -0.285; in [11] it was 1.02; in experiment [13] it was -0.598; in experiment [14], 1.91. Besides, the composite z-score in experiment [15] was 0.683; in experiment [16] it was 0.257; in experiment [17], 0.147; in [18], -0.198; in experiment [19], 1.6; in experiment [20], 1.53. The z-score was 0.351 (inactive) in experiment [4] and -2.44 in [12].

With `CO[C@H]1COC(=O)[C@H](C)COC(=O)CC=C[C@@H](C)[C@H](OC)COC(=O)CC=C[C@@H]1C`, the composite z-score in [1] is 0.864; in experiment [2], -0.466; in experiment [3], -1.28; in [5], 0.207; in experiment [6] it was 0.432; in experiment [7] it was 1.47. The composite z-score in experiment [8] was 1.32; in [9], 1.02; in experiment [10] it was 1.28; in experiment [11], -0.797; in [13], 1.15; in [14], -0.556. The composite z-score in experiment [15] was -1.28; in experiment [16], -0.0944; in experiment [17] it was -0.0709; in experiment [18] it was -0.158; in experiment [19], -0.0635; in experiment [20] it was -0.289. The z-score in experiment [4] is 0.0172 (inactive); in experiment [12], -0.265.

For the molecule `CCCCCCc1nc(CCCc2cc3c(c(CCCCCC)n2)[Si](C(C)C)(C(C)C)O[C@H]3c2ccccc2)cc2c1[Si](C(C)C)(C(C)C)O[C@H]2c1ccccc1`, the composite z-score in experiment [1] is -0.509; in experiment [2], -0.259; in experiment [3], -0.21; in experiment [5], 0.0736; in experiment [6], -0.401; in experiment [7], 0.123. Further, the composite z-score came to 0.0624 in [8]; 0.476 in experiment [9]; 0.656 in experiment [10]; 0.15 in experiment [11]; 0.109 in [13]; 0.146 in experiment [14]. Besides, the composite z-score in experiment [15] was -0.021; in experiment [16] it was -0.148; in experiment [17], -0.0626; in experiment [18], -0.213; in [19] it was -0.0561; in experiment [20], 0.181. Besides, the z-score in [4] is -1.11 (inactive); in experiment [12], -0.904.

For `CCOC(=O)CCN1C(=O)[C@H]2[C@H]3[C@H](O)[C@H](O)CC(=NOC[C@@H](O)COCc4ccco4)[C@H]3CC[C@H]2C1=O`, the composite z-score in experiment [1] was 0.413; in experiment [2], 0.0262; in experiment [3], -0.5; in [5], 0.449; in [6], 0.596; in experiment [7], 0.328. For the same molecule, the composite z-score in [8] is 0.608; in experiment [9] it was 0.433; in [10], 0.0553; in experiment [11] it was 1.11; in experiment [13] it was 0.622; in [14], -0.039. Also, the composite z-score in experiment [15] is -0.438; in experiment [16], -0.152; in experiment [17] it was -0.0769; in experiment [18], -0.0446; in [19] it was 0.0386; in experiment [20], 0.351. The z-score is -1.12 (inactive) in [4] and -2.99 in experiment [12].

Regarding `COc1ccc(COC(=O)NN=C2C[C@@H](O)[C@@H](O)[C@@H]3[C@@H]4C(=O)N(Cc5ccc6c(c5)OCO6)C(=O)[C@@H]4CC[C@@H]23)cc1`, the composite z-score in experiment [1] was -0.454; in [2], 0.911; in experiment [3], 1.39; in experiment [5] it was -0.0715; in experiment [6], -0.52; in [7], -0.451. The composite z-score was -0.226 in experiment [8]; -0.539 in experiment [9]; 0.556 in experiment [10]; -0.743 in experiment [11]; -0.218 in [13]; -0.389 in experiment [14]. Further, the composite z-score in experiment [15] is -0.252; in experiment [16], -0.0465; in [17], 0.255; in experiment [18], 0.175; in experiment [19] it was 0.508; in experiment [20], 0.452. Moreover, the z-score is -1.36 (inactive) in [4] and -0.404 in experiment [12].
